Screening data as filed in PubChem BioAssay.
In the library only some 9% were active in any assay of this set; here they are far more common.
IMPase cell inh: membrane-permeable compound that blocks inositol monophosphatase | P97697 | CHO-M1 cells, IP1 accumulation, HTRF TR-FRET ratio | inhibition (IP1 accumulation), % at 46.1 µM | 120,000 tested, under 10 active; active = well fitted curve in the direction sought with a large enough effect in the signal ratio, not every such curve was filed as active; inconclusive = small, poorly fitted or top-dose-only effect, or a change in a side signal; inactive = no such curve, though single readings can be large or run the other way; the % refers to the signal ratio;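 note: cells stimulated with carbachol in lithium chloride buffer; plate controls were DMSO basal wells for no effect and reference inhibitor wells for full effect; higher means more IMPase inhibition seen as more IP1 and lower FRET ratio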
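Carbachol-driven Gq signalling in CHO-M1 cells (2000/well) generates IP1. Compounds that block IMPase raise IP1 and so reduce the FRET signal from Eu-anti-IP1 and d2-IP1 after a 10 min room-temperature lysis.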
HPGD inh: blocks human HPGD enzyme activity | P15428 | purified HPGD, NADH fluorescence kinetic, PGE2 substrate | Potency, µM, without a hit: at the highest dose activity change, negative = inhibition, most hits filed as inhibitors | actives 4.3% (n = 150,000) | AID 894; note: potency is the fitted concentration of half-maximal effect
Target sequence (P15428 whole entry, looked up): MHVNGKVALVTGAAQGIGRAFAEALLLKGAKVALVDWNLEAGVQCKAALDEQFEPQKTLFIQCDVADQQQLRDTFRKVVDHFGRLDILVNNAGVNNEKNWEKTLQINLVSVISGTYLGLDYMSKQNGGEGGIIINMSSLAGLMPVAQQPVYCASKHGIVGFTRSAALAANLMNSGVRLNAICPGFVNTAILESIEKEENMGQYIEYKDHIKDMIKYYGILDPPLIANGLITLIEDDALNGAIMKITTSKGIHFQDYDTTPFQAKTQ
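20 nM HPGD preincubated 15 min at room temperature with compound in 50 mM Tris-HCl pH 8, 0.01% Tween 20. Started with 1 mM NAD+ and 30 uM prostaglandin E2; NADH fluorescence (360/450 nm) read 5 times over 30-s intervals, last minus first.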
ALDH1A1 block: inhibitors of human aldehyde dehydrogenase 1A1; Potency, µM (doses to about 75.3 µM), without a hit: at the highest dose activity, negative = inhibition, most hits filed as inhibitors; Purified ALDH1A1, NADH fluorescence, propionaldehyde substrate; actives 7.3% (n = 220,000); P00352; AID 1030;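 note: potency is the fitted concentration of half-maximal effect; plate controls were no enzyme wells and a reference inhibitor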
An asterisk follows results filed as active; [ ] = dose if it differs, or a comment. Unless noted, calls come from the whole dose curve; as a rule, active = well fitted inhibition curve with a large enough effect (not every such curve was filed as active); inconclusive = small, poorly fitted or top-dose-only effect, or another doubt; inactive = no such curve, though single readings can be large or run the other way. Unless noted, % is set by controls: 0 for no effect and ±100 for the full control effect.

How did Cn1c(CSc2nnc(SCc3ccccc3)s2)nc2ccccc21 do in these assays?
IMPase cell inh: -11; HPGD inh: -26%; ALDH1A1 block: 25µM*

Results for O=C(NC(C(=O)c1ccccc1)N1CCOCC1)c1cccs1 (centres undefined) ?
IMPase cell inh: -4; HPGD inh: -20%; ALDH1A1 block: inconclusive

What do the screens show for `Cc1oc(-c2cccs2)nc1CS(=O)CC(=O)NCCc1ccccc1` (centres undefined)?
IMPase cell inh: 0; HPGD inh: 32µM*; ALDH1A1 block: inconclusive

Results for CC(C)(C)SCCNC(=O)CSCc1ccc([N+](=O)[O-])cc1 ?
IMPase cell inh: 1; HPGD inh: -17%; ALDH1A1 block: inconclusive

How did COc1ccc(CNc2ccnc(-c3ccccc3C(F)(F)F)n2)c(OC)c1 do in these assays?
HPGD inh: -12%; ALDH1A1 block: -1%

Results for O=C(N/N=C/c1sc(=O)n(-c2ccccc2)c1Cl)c1ccccc1 ?
HPGD inh: -10%; ALDH1A1 block: 16µM*

Results for COC1CCCCC1Nc1ccc(C)c(C)c1 (centres undefined) ?
IMPase cell inh: -7[0.369 µM]; HPGD inh: -5%; ALDH1A1 block: 10µM*

How did CNCCCCCCCCSc1nc(C(C)C)ccc1C(=O)c1cccs1 do in these assays?
IMPase cell inh: 10; HPGD inh: -1%; ALDH1A1 block: inconclusive

How did O=C(O)C1=CC(O)[C@@H](O)C(O)C1 (some centres undefined) do in these assays?
HPGD inh: -6%; ALDH1A1 block: 20%

How did CC(C)CN1CCN(Cc2ccc3ncccc3c2)CC1CCO (centres undefined) do in these assays?
ALDH1A1 block: 4%

How did COc1nc(-c2cnccn2)sc1C do in these assays?
ALDH1A1 block: -12%

How did CC(C)CC(=O)N1CCN(Cc2cccc(F)c2)CC1 do in these assays?
IMPase cell inh: -6; HPGD inh: -15%; ALDH1A1 block: -3%

How did COc1ccc(-n2c(C)cc(/C=N/Nc3nnc(C)n3N)c2C)cc1 do in these assays?
IMPase cell inh: -1; HPGD inh: -19%; ALDH1A1 block: 13µM*

Results for COC(=O)C(O)C1C(C)(C)C(OC(C)=O)C2CC3=C4CC(=O)OC(c5ccoc5)[C@]4(C)CCC3[C@@]1(C)C2=O (some centres undefined) ?
HPGD inh: -6%; ALDH1A1 block: 0%

How did CCCn1c(CN2CCN(C(=O)OCC)CC2)nc2c1c(=O)n(C)c(=O)n2C do in these assays?
ALDH1A1 block: 7%

How did Cc1ccc(/C=C/C2=C[C@]3(C)C[C@]2(C)[C@H](c2ccc(C)cc2)CC3=O)cc1 do in these assays?
HPGD inh: -5%; ALDH1A1 block: inconclusive

How did Cc1ccc(S(=O)(=O)NC2=C(N3CCN(c4ccccc4F)CC3)C(=O)c3ccccc3C2=O)cc1 do in these assays?
IMPase cell inh: 6; HPGD inh: -11%; ALDH1A1 block: inconclusive

Results for COC(=O)[C@@H](N)CS ?
HPGD inh: -12%; ALDH1A1 block: 3.2µM*

Results for CCc1nc(NCC2CCCN2CC)c2nnn(Cc3ccccc3F)c2n1 (centres undefined) ?
IMPase cell inh: 5; HPGD inh: -8%; ALDH1A1 block: 1%

What do the screens show for `CC1(C)S[C@@H]2[C@H](NC(=O)[C@H](N)c3ccccc3)C(=O)N2[C@H]1C(=O)O`?
HPGD inh: inconclusive; ALDH1A1 block: -10%

What do the screens show for `Cn1cc(CN2CCC(N3CCNC(=O)CC3)CC2)c(-c2ccccc2F)n1`?
ALDH1A1 block: -6%

What do the screens show for `Cc1nc(C)c(C(=O)N/N=C/c2cn(C)c3ccccc23)s1`?
IMPase cell inh: 2; HPGD inh: -11%; ALDH1A1 block: 1%

How did COc1ccc(CCNC(=O)c2cc(-c3ccccc3O)n[nH]2)cc1OC do in these assays?
IMPase cell inh: -3; HPGD inh: 28µM*; ALDH1A1 block: 7%

What do the screens show for `COc1ccc(NC(=S)Nc2ccc3nsnc3c2)cc1`?
HPGD inh: -4%; ALDH1A1 block: 22µM*

Results for CC1CC2(CC(C)(C(=O)CSc3n[nH]c(-c4ccccc4Cl)n3)OC2=O)C(=O)O1 (centres undefined) ?
IMPase cell inh: 10; HPGD inh: inconclusive; ALDH1A1 block: 18µM*

What do the screens show for `Cc1cc(C)cc(NS(=O)(=O)c2cnc(Cl)c(Cl)c2)c1`?
IMPase cell inh: -3; HPGD inh: -10%; ALDH1A1 block: 3.5µM*

How did O=C1c2ccccc2C(=O)N1CCCCN(C(=O)c1cc([N+](=O)[O-])ccc1Cl)c1ccc(Cl)cc1 do in these assays?
IMPase cell inh: 6; HPGD inh: -15%; ALDH1A1 block: 5µM*

What do the screens show for `O=C(Cn1nc(C(F)(F)F)cc1C1CC1)NCc1ccccc1F`?
HPGD inh: -6%; ALDH1A1 block: 3%

Results for Cc1[nH]c2ccccc2c1C(=O)CSc1ccccc1 ?
IMPase cell inh: 2; HPGD inh: -10%; ALDH1A1 block: -8%

Results for O=C(C1CCN(S(=O)(=O)c2ccc(Br)s2)CC1)N1CCN(c2cccc(C(F)(F)F)c2)CC1 ?
IMPase cell inh: -2

Results for COc1cc2c(cc1OC)C(c1ccc(N(C)C)cc1)CC(=O)N2 (centres undefined) ?
IMPase cell inh: 9; HPGD inh: -13%; ALDH1A1 block: 8.9µM*
